A selection: hits, their analogues and other compounds. The true share with any hit is near 19%.
HT1080-NT tox: qHTS for induction of synthetic lethality in tumor cells producing 2HG: qHTS for the HT-1080-NT fibrosarcoma cell line. HT-1080-NT fibrosarcoma viability, CellTiter-Glo ATP luminescence, 48 h. Potency, µM (doses to about 46.1 µM), for inactives: top-dose activity, negative = less viability, most hits filed as cytotoxic. 360,000 compounds, 1.6% hits. AID 686970, 2013;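 further: NT is the 2HG producing partner of a matched IDH1 knockdown line; 0% = DMSO-treated cells and -100% = media-only wells without cells; nearly all actives have a fitted effect of over 55% in size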
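Luminescent CellTiter-Glo readout after 48 hours of compound exposure at 37 degrees C defined viability of HT-1080-NT cells. Activity was normalized to DMSO wells and cell-free media wells; concentration-response curves were fitted and assigned curve classes.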
KB-V1 MDR tox: qHTS assay for MDR1-selective chemotherapeutics: Primary screen using the drug-selected MDR subline cells KB-V1 | Potency, µM (doses to about 46.1 µM), usual class: cytotoxic | 400,000 compounds, 3.4% hits | AID 1347076, 2019 | KB-V1 MDR cells viability, CellTiter-Glo, 72 h; further: nearly all actives have a fitted effect of over 60% in size
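Cytotoxicity via CellTiter-Glo luminescence after 72 h compound exposure at 37 degrees C. Cells: drug-selected KB-V1 line, DMEM phenol-red free plus 10% FBS. Compounds tested at multiple concentrations; normalized data fitted to concentration-effect curves.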
HT1080 IDH1KD tx: qHTS for induction of synthetic lethality in tumor cells producing 2HG: qHTS for the HT-1080-IDH1KD cell line. HT-1080 IDH1 knockdown viability, ATP luminescence, 48 h. Potency, µM (titrated, usually from 46.1 µM), without a hit: at the highest dose activity, negative = toxicity, most hits filed as cytotoxic. 360,000 compounds, 2% hits;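 further: 0% = DMSO wells and -100% = cell-free medium wells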
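Cytotoxicity counter-line: IDH1KD HT-1080, 48 h, CellTiter-Glo. Curves classed by r2, magnitude and activity.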
TDP1 cell noCPT: qHTS for Inhibitors of human tyrosyl-DNA phosphodiesterase 1 (TDP1): qHTS in cells in absence of CPT | DT40 Tdp1-/- hTDP1 cells, no CPT, ATP luminescence, 48 h | 420,000 compounds, 15% hits | Potency, µM (doses to about 46.2 µM), for inactives: at the highest dose activity change, negative = growth inhibition, usual class: inhibitors; further: nearly all actives have a fitted effect of over 55% in size
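Growth of hTDP1-complemented DT40 Tdp1-knockout cells is measured by ATP luminescence after at least 48 hr compound exposure at 37 °C, with DMSO substituting for the 20 nM CPT used in the parallel screen.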
DT40 TDP1 CPT: qHTS for Inhibitors of human tyrosyl-DNA phosphodiesterase 1 (TDP1): qHTS in cells in presence of CPT; Potency, µM (doses to about 46.2 µM), for inactives: at the top dose activity change, negative = growth inhibition, hits mostly inhibitors; chicken DT40 Tdp1-/-;hTDP1 cells + 20 nM CPT, ATP luminescence, 48 h; 420,000 compounds, 12% hits; further: nearly all actives have a fitted effect of over 55% in size
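Cell growth measured by CellTiter-Glo luminescence after a minimum 48 h, 37 C compound exposure with 20 nM CPT in Tdp1-knockout DT40 cells stably expressing hTDP1, seeded 400/well; qHTS titration format.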
KB-3-1 tox: qHTS assay for MDR1-selective chemotherapeutics: Primary screen using the parental adenocarcinoma cell KB-3-1; KB-3-1 viability, CellTiter-Glo ATP luminescence, 72 h; 400,000 compounds, 1.4% hits; Potency, µM (titrated, usually from 46.1 µM), usual class: cytotoxic; further: nearly all actives have a fitted effect of over 60% in size
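Luminescent ATP read-out (CellTiter-Glo) measures survival of drug-naive KB-3-1 cells after 72 h compound exposure at 37 °C. Titration series was screened from lowest to highest concentration, with DMSO vehicle plates as background controls.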
* hit, by the source's call; i = inactive; u = inconclusive; x = no result shown; [ ] = another dose, or the depositor's remark. The call rests on the fitted dose curve; in most records, active means well fitted curve in the direction sought with a large enough effect; inconclusive means small, poorly fitted or top-dose-only effect, or another doubt; inactive means no such curve, though single readings can be large; an effect the other way counts as inactive or inconclusive. Unless noted, on the % scale 0 is the no-effect control and ±100 the full control effect; potency means the concentration at half of the fitted maximal effect.

SMILES	HT1080-NT tox	KB-V1 MDR tox	HT1080 IDH1KD tx	TDP1 cell noCPT	DT40 TDP1 CPT	KB-3-1 tox
Cn1cc(CN2CCN(c3ccc(Cl)cn3)CC2)c(-c2ccccc2F)n1	3.5%	i	4.0%	u	u	i
O=C(COc1ccccc1-c1ccccc1)N/N=C/c1ccccn1	-19.8%	u	-23.3%	23.1µM*	23.1µM*	i
O=C(COC(=O)CNS(=O)(=O)c1ccccc1)Nc1ncc(Cl)cc1Cl	-6.5%	i	-3.4%	6.51µM*	6.4%	i
Cc1nnc2nc(-c3ccccc3)nc(-c3ccccc3)n12	22.0%	i	13.7%	14.6µM*	u	i
CCN(CC)c1ccc(NC(=S)NC(=O)c2ccco2)cc1	-19.8%	u	u	18.4µM*	18.4µM*	i
Cc1ccc2nc(C(C)(C)C)c(Cc3ccsc3)n2c1	u	u	u	18.4µM*	u	i
COc1ccc(NC(=O)c2ccc(N3C(=O)C4CC=C(Cl)CC4C3=O)cc2)cc1 (centres undefined)	-22.5%	i	-22.5%	29.1µM*	-25.7%	i
Cc1ccccc1SCC(=O)N/N=C/c1ccc(F)cc1	1.9%	i	-26.2%	3.8%	u	i
CC(C)NC(=O)c1cc2cc(Br)ccc2oc1=O	0.5%	i	2.1%	23.1µM*	u	i
Cc1ccc(S(=O)(=O)N2CCC(C(=O)OCC(=O)N3CCCC(C)C3)CC2)cc1C (centres undefined)	2.4%	i	-0.1%	-2.2%	15.9%	i
O=C(NCCc1ccccc1)C(c1cccs1)N(C(=O)c1csnn1)C1CC1 (centres undefined)	1.0%	i	-4.2%	-28.4%	u	i
CC(C)=CC1C(C(=O)Nc2ccc(Br)cn2)C1(C)C (centres undefined)	8.9%	i	0.8%	u	u	i
COCCN(C(=S)Nc1cc(C)cc(C)c1)C(C)c1ccco1 (centres undefined)	12.2%	i	2.5%	25.9µM*	u	i
COCC1CCN(C(=O)c2cc(COc3ccc4ncccc4c3)on2)CC1	-1.9%	7.31µM*	-14.7%	8.2µM*	3.66µM*	u
Cc1c(-c2ccccc2)nc2ccccc2c1C(=O)Oc1ccc([N+](=O)[O-])cc1	14.5%	i	5.7%	5.8µM*	8.2µM*	i
CC1CCCN(C(=O)CCCn2c(=S)[nH]c3ccccc3c2=O)C1 (centres undefined)	1.7%	8.2µM*	13.4%	u	-1.0%	i
Cc1c(Cl)c([N+](=O)[O-])nn1CCCC(=O)NCCc1ccccc1	24.1%	u	-0.6%	2.4%	6.2%	i
Cn1cc(-c2csc(C(C)(O)c3cccnc3)n2)cn1 (centres undefined)	1.4%	i	9.4%	-5.3%	-15.4%	i
CN1C(=O)Cc2cc(S(=O)(=O)CCC(=O)Nc3ccc(OC(F)(F)F)cc3)ccc21	x	i	x	-7.8%	4.6%	i
Cn1c(CCNC(=O)c2ccco2)nc2cc(NC(=O)c3ccccc3Cl)ccc21	-6.8%	i	-16.7%	-12.8%	-15.8%	i
C[C@@H]1C[C@@H]2OC(=O)[C@]3(C)[C@H]2[C@@H](OC3(C)O)[C@]2(C)C(=O)C=C[C@H]12 (some centres undefined)	-14.0%	i	1.0%	u	18.4µM*	u
COCC(=O)N1CCC2(CC1)CN(C(c1ccccc1)c1ccccc1)C2	x	x	x	-28.3%	2.4%	x
CCN1C(=NCCc2c[nH]c3ccccc23)N[C@@H](c2ccccc2)[C@H](C(=O)OC)[C@H]1C	-6.4%	i	-1.2%	18.4µM*	9.2µM*	i
COc1ccc(CNC(=O)C(c2ccco2)N(C(=O)c2csnn2)c2cccc(C)c2C)cc1 (centres undefined)	-0.9%	i	-0.7%	23.1µM*	u	i
Cc1nn(CC(=O)NC(C)C(C)C)c(C)c1S(=O)(=O)N1CCCCC1 (centres undefined)	-2.4%	i	-1.6%	2.3%	1.8%	i
SMILES	HT1080-NT tox	KB-V1 MDR tox	HT1080 IDH1KD tx	TDP1 cell noCPT	DT40 TDP1 CPT	KB-3-1 tox
CC1Cc2nc(SCC(=O)Nc3ccc(F)cc3)n(C)c(=O)c2S1 (centres undefined)	-0.2%	4.11µM*	10.9%	u	23.1µM*	i
CCCNC(=O)c1ccc(N2CCC3(CC2)CC(c2ccccc2)=NO3)c(NC(=O)c2ccco2)c1	-15.4%	i	-5.0%	16.4µM*	18.4µM*	i
O=C(Nc1nnc(-c2ccco2)o1)C1CCCCC1	-6.3%	i	2.0%	-17.0%	-8.2%	i
Nc1c(C(=O)NCc2ccccc2)sc2nc(N3CCOCC3)c3c(c12)CCCC3	-24.1%	i	-18.8%	20.6µM*	u	i
Cc1onc(-c2ccccc2Cl)c1C(=O)NNC(=O)c1ccc(F)cc1	18.7%	i	3.6%	-1.1%	2.7%	i
CNC(=S)N/N=C(\C)c1ccc(-n2ccnc2)cc1	12.3%	i	0.7%	4.1%	-3.3%	i
N#Cc1cccnc1N1CCN(C(=O)c2ccco2)CC1	28.2%	i	25.6%	-15.2%	-14.2%	i
Cc1nn(-c2ccccc2)c(Cl)c1C(=O)NNC(=O)c1ccccc1O	-24.1%	u	u	13µM*	u	u
COc1ccc(NC(=O)COc2cc(C)cc(C)c2)cc1S(=O)(=O)N1CCCCC1	u	18.4µM*	u	8.2µM*	7.31µM*	u
Cc1ccc(-n2nnnc2SCC(=O)Nc2ccc3c(c2)COC3=O)cc1C	-23.1%	i	-27.6%	1.4%	-8.6%	i
CCCCNC(=O)C1(C)CCCCN1C(=O)c1cccs1 (centres undefined)	8.1%	i	0.0%	-17.4%	u	i
COc1cccc(S(=O)(=O)NCc2ccc(C(=O)Nc3cccc(Cl)c3)cc2)c1	u	u	-17.3%[9.24 µM]	25.9µM*	20.6µM*	u
O=C(Nc1cc(S(=O)(=O)N2CCOCC2)ccc1N1CCOCC1)c1cccc(S(=O)(=O)N2CCCCC2)c1	-0.9%	i	-11.0%	-2.2%	-23.9%	i
CC(=O)Nc1ccc(NC(=O)Cn2c(=O)ccc3cc(S(=O)(=O)N4CCC(C)CC4)ccc32)cc1	x	u	x	u	1.5%	i

Screens from PubChem.
